Experimental data taken from PubChem BioAssay (NCATS).
Records with an inconclusive call do not appear. The source made the active and inactive calls. Calls follow the shape of the dose curve; as a rule, active = well fitted inhibition curve with a large enough effect; inconclusive = small, poorly fitted or top-dose-only effect; inactive = flat fitted curve, though single readings scatter. Where a SMILES comes first, the peptide text is derived from it.

What follows are compounds tested on HACAT (assay: qHTS assay to identify novel small-molecules to repurpose for Merkel cell carcinoma treatment (AID 1296009; also: nearly all actives have a fitted effect of over 60% in size)). Conditions: MCC and control cell lines, CellTiter-Glo viability, 72 h; at 44.8 µM (top of the series) unless noted.
How it was run: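 Cells exposed to NPC (8-point) and MIPE (11-point) compound dilutions for 72 hr at 37 degree celsius; viability read by CellTiter-Glo luminescence, normalized to no-cell and DMSO in-plate controls.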

Row | SMILES | outcome
1 | CCC(C)/C=C(C)/C=C/C1=CC2=C(Cl)C(=O)C(C)(OC(C)=O)C(=O)C2=CN1C1CCCCN(C(CCC(N)=O)C(=O)O)C1=O (stereo unspecified) | inactive [at 17.4 µM]
2 | C=C1C(=O)OC2CC(C)=C(C(C)CCCO[C@@H]3O[C@H](CO)[C@@H](O)[C@H](O)[C@H]3O)C(O)C12 (stereo partly specified) | inactive [at 17.4 µM]
3 | CC(C)C1=CCC(C)(O)C(OC2OC(CO)C(O)C(O)C2O)C1 (stereo unspecified) | inactive
4 | C[C@H]1C[C@H]2[C@@H]3CCC4=CC(=O)C=C[C@]4(C)[C@@]3(F)[C@@H](O)C[C@]2(C)[C@@]1(O)C(=O)COP(=O)(O)O | inactive
5 | C=C(C(=O)O)[C@@H]1CC=C2CCC[C@H](C)[C@@]2(C)C1 | inactive
6 | C=C1CC2[C@]3(C)C(=C(O)C(=O)[C@@]2(C)[C@]2(C(=O)OC)C(=O)C(C)OC(=O)[C@@]12C)C(C)(C)C(=O)CC3O (stereo partly specified) | inactive [at 17.4 µM]
7 | COC(=O)[C@@]1(O)C=CC[C@@H]2[C@@]3(C)C[C@@H](c4ccoc4)OC(=O)[C@H]3CC[C@]21C | inactive
8 | CC(=O)OC[C@]12[C@H](OC(C)=O)C(=O)[C@@H]3[C@@H](OC(C)=O)[C@@]14O[C@@]3(C)COC(=O)c1cccnc1[C@@H](C)[C@H](C)C(=O)O[C@@H]([C@H](OC(C)=O)[C@@H]2OC(C)=O)[C@]4(C)O | inactive [at 17.4 µM]
9 | CCCCCCc1cccc(NC(=O)[C@H](N)CCP(=O)(O)O)c1 | inactive [at 9.27 µM]
10 | C/C(=C\CCC(C)(O)c1ccc(C)cc1)C(=O)O (stereo unspecified) | inactive
11 | CO[C@H]1C=C2C(CC[C@H](O[C@@H]3O[C@H](CO)[C@@H](O)[C@@H](O)[C@H]3O)C2(C)C)[C@]2(C)CC[C@]3(C)C([C@H](C)C(O)C(C=C(C)C)O[C@@H]4O[C@H](CO)[C@@H](O)[C@@H](O)[C@H]4O)CC[C@@]3(C)C12 (stereo partly specified) | inactive [at 9.27 µM]
12 | C[C@@H]1O[C@@H](O[C@@H]2[C@@H](O)[C@H](O[C@@H]3[C@@H](O)[C@@H](O)[C@H](O[C@H]4[C@H](OC(=O)[C@]56CCC(C)(C)C[C@H]5C5=CCC7[C@@]8(C)C[C@H](O)[C@H](O[C@@H]9O[C@H](C(=O)O)[C@@H](O)[C@H](O)[C@H]9O)[C@@](C)(CO)C8[C@H](O)C[C@@]7(C)[C@]5(C)CC6)OC[C@H](O)[C@@H]4O)O[C@H]3C)OC[C@H]2O)[C@H](O)[C@H](O)[C@H]1O (stereo partly specified) | inactive [at 9.27 µM]
13 | C/C=C/C=C/C=C/C(=O)O[C@@H]1C=C(CO)C(O)(C(=O)O)[C@@]2(C)CCCC(C)(C)[C@H]12 (stereo partly specified) | inactive [at 17.4 µM]
14 | CCOC(=O)c1ccnc(CNCC(=O)N(CC)CCN(C)C)c1 | inactive
15 | C/C=C/C=C/C=C/C(=O)O[C@@H]1[C@@H](OC)C2=C(C(=O)N(C(C)C(=O)O)C2)[C@@]2(C)CCCC(C)(C)[C@H]12 (stereo partly specified) | inactive [at 17.4 µM]
16 | C[C@H]1CN(C[C@H](Cc2ccccc2)C(=O)NCC(=O)O)CC[C@@]1(C)c1cccc(O)c1 | inactive

Row | SMILES | outcome
17 | C=C(C)C(=O)O[C@H]1C[C@@](C)(OC(C)=O)[C@@]2(O)CC[C@@](C)(O)[C@H](OC(C)=O)[C@@]23OC(=O)C(COC)=C13 | inactive [at 17.4 µM]
18 | CC(=O)NCCCCn1c2c(c3ccccc31)C(=O)NCC2 | inactive
19 | CC[C@@H](c1ccc(F)c(F)c1)n1c(C(=O)OC)c(-c2ccno2)[nH]c1=S | inactive
20 | CC/C=C/CC1=C(CCCCCCCC(=O)O)CCC1=O | inactive
21 | C=C[C@H]1[C@H](O[C@@H]2O[C@H](CO)[C@@H](O)[C@H](O)[C@H]2O)OC=C2C(=O)OCC[C@]21O | inactive
22 | O=C(NN1CCCCC1)c1nn(-c2ccc(Cl)cc2Cl)c(-c2ccc(C#Cc3ccc(C(F)(F)F)cc3)s2)c1CNS(=O)(=O)N1CCCC1 | inactive
23 | NCc1c[nH]c(=S)n1C1CCc2c(F)cc(F)cc2C1 (stereo unspecified) | inactive
24 | O=C(O)Cc1nn(Cc2nc3cc(C(F)(F)F)ccc3s2)c(=O)c2nccnc12 | inactive
25 | CC(=O)N1CCN(NC(=O)c2ccc(F)cc2)CC1 | inactive
26 | COc1ccc2cc(OCC3(C(=O)O)CN(C(=O)c4ccc(F)cc4)C3)ccc2c1 | inactive
27 | C=C[C@](C)(CC/C=C(\C)C(=O)O)O[C@@H]1OC[C@H](O)[C@H](O)[C@H]1O | inactive
28 | CC1(C)CC2C3=CCC4C5(C)CCC(OC6OC(C(=O)O)C(O)C(O)C6OC6OC(CO)C(O)C(O)C6OC6OC(CO)C(O)C(O)C6O)C(C)(CO)C5CCC4(C)C3(C)CCC2(C)C(OC2OCC(O)C(OC3OC(CO)C(O)C(O)C3O)C2O)C1O (stereo unspecified) | inactive [at 9.27 µM]
29 | COc1cc(/C=C/C(=O)OC2[C@H](O)CC(O)(C(=O)O)C[C@H]2O)ccc1O (stereo partly specified) | inactive
30 | CC(C)=CC/C=C(/C)[C@H]1CC[C@]2(C)[C@@H]1[C@H](O)CC1[C@@]3(C)CC[C@H](O)C(C)(C)[C@@H]3[C@@H](O[C@@H]3O[C@H](CO)[C@@H](O)[C@H](O)[C@H]3O[C@@H]3O[C@@H](C)[C@H](O)[C@@H](O)[C@H]3O)C[C@]12C (stereo partly specified) | inactive [at 17.4 µM]
31 | CC1NC(=O)CNC(=O)C(C(C)C)NC(=O)C2CCCN2C(=O)C(C(C)C)NC(=O)C(Cc2c[nH]c3ccccc23)NC1=O (stereo unspecified) (cyclo(GAWVPV); configuration not given here) | inactive [at 17.4 µM]
